In publication PMC4336329 (PLoS ONE, 2015):
Among all 310,000 compounds or so, about 14,000 (4.5%) showed an effect of 50% or more. The effect is printed as a negative number. Shown is part of a subset that was picked to be rich in strong results.

target: human ether-à-go-go-related gene (hERG) potassium channel (human, UniProt Q12809); experiment: primary screen, population patch clamp on CHO cells stably expressing hERG; higher = less effect of the substance
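Further: peak tail current of the secondary pulse compared with the same well before compound.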

Chain of human ether-à-go-go-related gene (hERG) potassium channel (Q12809 whole entry, looked up): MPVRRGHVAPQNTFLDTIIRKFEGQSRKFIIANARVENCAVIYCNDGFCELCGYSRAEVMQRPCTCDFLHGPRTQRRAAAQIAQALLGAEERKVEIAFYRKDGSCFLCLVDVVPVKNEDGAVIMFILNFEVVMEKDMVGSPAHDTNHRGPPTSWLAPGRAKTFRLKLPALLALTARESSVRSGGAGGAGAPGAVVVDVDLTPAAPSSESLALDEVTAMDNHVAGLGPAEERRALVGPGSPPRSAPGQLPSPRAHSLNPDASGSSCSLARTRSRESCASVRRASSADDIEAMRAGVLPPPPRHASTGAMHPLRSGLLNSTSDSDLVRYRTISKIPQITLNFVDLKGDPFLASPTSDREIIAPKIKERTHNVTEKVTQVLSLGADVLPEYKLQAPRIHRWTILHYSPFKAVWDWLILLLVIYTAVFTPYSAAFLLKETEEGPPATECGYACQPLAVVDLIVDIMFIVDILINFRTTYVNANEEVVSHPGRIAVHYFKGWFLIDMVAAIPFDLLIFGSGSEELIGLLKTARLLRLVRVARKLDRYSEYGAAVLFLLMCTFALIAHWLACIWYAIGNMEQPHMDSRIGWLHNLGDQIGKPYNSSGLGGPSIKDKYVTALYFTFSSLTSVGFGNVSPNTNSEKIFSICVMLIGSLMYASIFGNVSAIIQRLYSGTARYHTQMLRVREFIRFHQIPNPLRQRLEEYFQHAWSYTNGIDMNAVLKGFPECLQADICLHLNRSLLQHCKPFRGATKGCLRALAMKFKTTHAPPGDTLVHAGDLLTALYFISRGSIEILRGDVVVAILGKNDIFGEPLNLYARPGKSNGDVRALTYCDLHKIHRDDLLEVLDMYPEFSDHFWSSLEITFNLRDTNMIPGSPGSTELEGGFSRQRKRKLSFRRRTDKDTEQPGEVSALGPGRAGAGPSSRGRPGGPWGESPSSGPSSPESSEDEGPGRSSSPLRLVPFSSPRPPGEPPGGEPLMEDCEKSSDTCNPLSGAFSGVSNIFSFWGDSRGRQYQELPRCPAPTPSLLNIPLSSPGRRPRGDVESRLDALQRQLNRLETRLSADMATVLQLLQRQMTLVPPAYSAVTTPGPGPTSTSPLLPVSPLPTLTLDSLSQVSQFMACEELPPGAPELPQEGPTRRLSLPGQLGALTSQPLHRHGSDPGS

SMILES	hERG current change (%, negative = inhibition) at 10uM [%]
CN(C)S(=O)(=O)c1cccc(NC(=O)CNCC2CCCCC2)c1.O=C(O)C(=O)O	-1.77
OC(COc1ccc(Br)cc1)CN1CCN(c2ccccc2)CC1 (centres unmarked)	-21.2
COc1ccc(NC(=O)CSCC(=O)N=c2sccn2C)cc1	11
CCOc1cc(C(=O)OCC(=O)N(C)c2ccccc2)cc(OCC)c1OCC	-17.6
CCN(CC)c1cc(C)c2cc(NC(=O)CNC(C)=O)ccc2n1	-11.3
CN=c1sc2ccccc2n1CC(O)COCc1ccco1 (centres unmarked)	-65.4
CCOC(=O)C1CCCN(CCC(=O)Nc2cc(C)ccc2C)C1.Cl (centres unmarked)	-67.2
Cc1cc(C)cc(NC(=O)C2CCCN2S(=O)(=O)c2ccc3c(c2)C(C)(C)C(=O)N3C)c1 (centres unmarked)	-38.7
Clc1ccc(OCCCNCc2ccccc2)c2ccccc12.O=C(O)C(=O)O	-1.92
CCCCNC(=O)c1ccccc1Cl	21.5
COc1ccc(C(=O)NC2CCN(CC(=O)Nc3c(C)cccc3C)CC2)cc1OC	18.7
CCN(CC)c1cc(C)c2cc(NC(=O)c3ccc(Br)o3)ccc2n1	-76.1
OCCC1CN(Cc2cccc(-n3cccn3)c2)CCN1Cc1ccccc1 (centres unmarked)	-44.8
O=C(Nc1ccc2nc(-c3ccc4nc[nH]c4c3)[nH]c2c1)c1cccs1	17.1
COc1ccc(/C=N/Nc2cc(C)nc3ccccc23)cc1	-63.3
CC(=O)Nc1ccc(OCC(O)CN2CCN(c3ccc(C)c(Cl)c3)CC2)cc1 (centres unmarked)	-27.7
COc1cc(-c2[nH]ncc2CN2CCN(c3cccc(C)n3)CC2)cc(OC)c1OC	-47.3
Cn1c2c(c(=O)n(C)c1=O)C(NC(=O)c1ccco1)(C(F)(F)F)C(=O)N2 (centres unmarked)	16.3
OC(COc1ccc2c(c1)CCC2)CN1CCN(c2ccccc2F)CC1 (centres unmarked)	-14.6
Cc1cccc(S(=O)(=O)Nc2ccc(-n3c(C)nc4ccccc4c3=O)cc2)c1	-55.9
COC(=O)c1ccc(NS(=O)(=O)c2ccc(-c3cc(C)no3)s2)cc1	10.5

SMILES	hERG current change (%, negative = inhibition) at 10uM [%]
CCOc1ccc(NC(=O)Cn2nnc(C(=O)NCc3ccco3)c2N)cc1	15.1
CCNc1nc(OC)nc(SCC(=O)Nc2ccccc2)n1	17.2
CSc1ccc(C(=O)C2CCCN(C)C2)cc1 (centres unmarked)	-23.1
COc1ccc(Cc2nc(C(=O)Nc3ccc(Cl)cc3)cs2)cc1	-42.8
Cc1ccc(C(=O)O/N=C/c2c(Cl)n(C)c3ccccc23)cc1	16.2
Br.CC(C)O.Cc1ccc(-c2csc(Nc3ccccc3)[n+]2CCc2ccccc2)cc1	20.5
CCOC(=O)C1(CC2CC2)CCN(Cc2ccc(OC)cc2F)CC1	-73.5
CCOC(=O)c1c(-c2ccccc2)oc2ccc(O)c(CN(C)C)c12	-40.2
Cc1ccccc1C(=O)NCCCn1ccnc1	18.3
CCOC(=O)N1CCN(C(=O)C2CCN(Cc3cccc(OCc4ccccc4)c3)CC2)CC1.O=C(O)C(=O)O	-58.4
Cc1nc(N2CCN(Cc3nc4ccccc4[nH]3)CC2)c2oc3ccccc3c2n1	-52.1
CC(C)c1ccc(NC(=S)NCCc2c[nH]c3ccccc23)cc1	10.8
O=C(/C=C/c1ccccc1)NC1CC2CCC1C2 (centres unmarked)	5.72
Cn1c(CCC(=O)Nc2ccc(F)cc2)nc2cc(S(=O)(=O)N3CCOCC3)ccc21	-17.7
O=C(c1ccc(NS(=O)(=O)c2cccs2)cc1)N1CCOCC1	14.4
Cc1nn(-c2ccccc2)c(C)c1C(=O)NCc1ccccc1F	3.78
COC(=O)C1=C(N)Oc2c(oc(CO)cc2=O)C1c1ccc(F)cc1 (centres unmarked)	-7.85
CC1CCN(CC(=O)Nc2ccc(S(=O)(=O)N3CCC(C)CC3)cc2)CC1.Cl	-42.8
C=CCn1cc(C(=O)NCc2ccc(Cl)cc2)c(=O)c2cc(S(=O)(=O)N(CC)CC)ccc21	-22.5
CCOCc1cc(CN2CCC(CCC(=O)NC3CC3)CC2)ccc1OC	-62.1
